Experimental data published in PubChem BioAssay (NCI).
Values joined by “and” are separate entries in the source; they are usually repeats but may differ in a detail not shown here. Equal values may be shown once. The panel holds about 83,000 compounds, 20% with a hit somewhere; the sample as a whole holds those more often.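 A percent growth of 40 corresponds to 60% growth inhibition; 0 means no net growth; -100 means all cells died. Active threshold: below 10.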 Active and inactive are the calls of the source.

Columns and labels:
Test in all cases: NCI-60 one-dose screen, 48 h (100 = growth as untreated, 0 = no growth, -100 = all killed)
T-47D breast = system: T-47D breast
BT-549 breast = system: BT-549 breast
MDA-MB-435 melanoma = system: MDA-MB-435 melanoma
MCF7 breast = system: MCF7 breast
HCT-116 colon = system: HCT-116 colon
HCC-2998 colon = system: HCC-2998 colon
KM12 colon = system: KM12 colon
SW-620 colon = system: SW-620 colon

Measured: growth

Nc1ccn(C2OC(CO)C(O)C2O)c(=O)n1 (configuration not stated)
inactive: T-47D breast; 10 µM unless noted 55.5% and 58.3% and 101%

Cc1[nH]c(-c2nc3ccccc3[nH]2)c(C)c1C(=O)NC(C)C1CCCCC1 (configuration not stated)
inactive: T-47D breast; 10 µM 89% | BT-549 breast; 10 µM 95.5% | MDA-MB-435 melanoma; 10 µM 37.5% | MCF7 breast; 10 µM 71.1% | HCT-116 colon; 10 µM 85.5% | HCC-2998 colon; 10 µM 97.9% | KM12 colon; 10 µM 84.4%
active: T-47D breast; 100 µM -58.1% | BT-549 breast; 100 µM -81.6% | MDA-MB-435 melanoma; 100 µM -94.8% | MCF7 breast; 100 µM -73.7% | HCT-116 colon; 100 µM -76.8% | HCC-2998 colon; 100 µM -82.6% | KM12 colon; 100 µM -91.8%

O=C(O)C1(C(=O)O)CCC1.[NH2-].[NH2-].[Pt+2]
inactive: T-47D breast; 10 µM unless noted 96.6% and 102% | BT-549 breast; 10 µM unless noted 103% and 106% | MDA-MB-435 melanoma; 10 µM unless noted 108% and 99.5% | SW-620 colon; 10 µM unless noted 111% and 103% | MCF7 breast; 10 µM unless noted 98.5% and 90.9% | HCT-116 colon; 10 µM unless noted 107% and 108% | HCC-2998 colon; 10 µM unless noted 97.2% and 118% | KM12 colon; 10 µM unless noted 112% and 100%

CCCCCCCCCCCCCCCc1ccc(Cl)c(O)c1Cl (tested in a mixture with another compound)
inactive: T-47D breast; 0.25 µM 35.5% | T-47D breast; 10 µM 85.4% | BT-549 breast; 0.25 µM 66.2% | BT-549 breast; 10 µM 103% | MDA-MB-435 melanoma; 0.25 µM 56% | MDA-MB-435 melanoma; 10 µM 103% | SW-620 colon; 0.25 µM 24.4% | SW-620 colon; 10 µM 101% | MCF7 breast; 0.25 µM 16.4% | MCF7 breast; 10 µM 112% | HCT-116 colon; 0.25 µM 21.4% | HCT-116 colon; 10 µM 75.7% | HCC-2998 colon; 0.25 µM 38.6% | HCC-2998 colon; 10 µM 116% | KM12 colon; 0.25 µM 46% | KM12 colon; 10 µM 96.7%

COc1cc(NS(C)(=O)=O)ccc1Nc1c2ccccc2nc2c(C)cccc12
6.14% (active) and 16.4% (inactive): SW-620 colon; 10 µM unless noted
inactive: MDA-MB-435 melanoma; 10 µM unless noted 37.1% and 45.7% | MCF7 breast; 10 µM unless noted 14.1% and 14%
active: T-47D breast; 10 µM unless noted 2.65% and 4.75% | BT-549 breast; 10 µM unless noted 3.76% and 4.61% | HCT-116 colon; 10 µM unless noted 0.292% and 8.67% | HCC-2998 colon; 10 µM unless noted -60.5% and -6.07% | KM12 colon; 10 µM unless noted -32.8% and 7.97%

COc1ccc(-c2cn[nH]c2-c2cc(OC)c(OC)c(OC)c2)cc1N
9.16% (active) and 16.9% (inactive): KM12 colon; 10 µM unless noted
30.8% (inactive) and 5.24% (active): BT-549 breast; 10 µM unless noted
active: MDA-MB-435 melanoma; 10 µM unless noted -47.4% and -19% | HCT-116 colon; 10 µM unless noted 3.95% and 7.78%
inactive: T-47D breast; 10 µM unless noted 73% and 86.7% | SW-620 colon; 10 µM unless noted 24.7% and 27.7% | MCF7 breast; 10 µM unless noted 21.6% and 15.8% | HCC-2998 colon; 10 µM unless noted 13.7% and 23%

CCc1ccccc1-n1c(N)c(C#N)c(-c2ccc(OC)c(OC)c2)c(C#N)c1=O
active: T-47D breast; 100 µM 3.67% | BT-549 breast; 100 µM -17.8%
inactive: T-47D breast; 10 µM 102% | BT-549 breast; 10 µM 109% | MDA-MB-435 melanoma; 10 µM 113% | MDA-MB-435 melanoma; 100 µM 82.5% | MCF7 breast; 10 µM 115% | MCF7 breast; 100 µM 10.4% | HCT-116 colon; 10 µM 110% | HCT-116 colon; 100 µM 27.8% | HCC-2998 colon; 10 µM 122% | HCC-2998 colon; 100 µM 79.6% | KM12 colon; 10 µM 99.3% | KM12 colon; 100 µM 45.6%

O=C(/C=C/c1ccccn1)c1ccccc1O
9.46% (active) and 97.3% (inactive): HCC-2998 colon; 10 µM unless noted
inactive: T-47D breast; 10 µM unless noted 68.7% and 66% | BT-549 breast; 10 µM unless noted 112% | MDA-MB-435 melanoma; 10 µM unless noted 58.2% and 75.2% | SW-620 colon; 10 µM unless noted 46.1% and 73.8% | MCF7 breast; 10 µM unless noted 37.9% and 37.4% | HCT-116 colon; 10 µM unless noted 44.6% | KM12 colon; 10 µM unless noted 40.4% and 48.2%

O=c1c2ccccc2nc2n1Cc1nc3ccccc3c(=O)n1C2
inactive: T-47D breast; 10 µM unless noted 106% and 108% | BT-549 breast; 10 µM unless noted 89.8% and 94.1% | MDA-MB-435 melanoma; 10 µM unless noted 93.5% and 101% | SW-620 colon; 10 µM unless noted 97.3% and 103% | MCF7 breast; 10 µM unless noted 84.5% and 97.9% | HCT-116 colon; 10 µM unless noted 111% and 94.6% | HCC-2998 colon; 10 µM unless noted 106% and 104% | KM12 colon; 10 µM unless noted 99.6% and 101%

CCOc1ccc2nc3cc(N)ccc3c(N)c2c1
35.7% (inactive) and -3.05% (active): BT-549 breast; 10 µM unless noted
active: T-47D breast; 10 µM unless noted 7.14% and -4.55%
inactive: MDA-MB-435 melanoma; 10 µM unless noted 91.7% and 98.2% | SW-620 colon; 10 µM unless noted 46.1% and 50% | MCF7 breast; 10 µM unless noted 16.8% | HCT-116 colon; 10 µM unless noted 46.4% and 29.6% | HCC-2998 colon; 10 µM unless noted 45.3% and 46.1% | KM12 colon; 10 µM unless noted 45.1% and 31.5%

Oc1ccc(/C=C/c2ccccc2)cc1
inactive: T-47D breast; 10 µM unless noted 97.4% and 92.3% | BT-549 breast; 10 µM unless noted 62.6% and 68.1% | MDA-MB-435 melanoma; 10 µM unless noted 76% and 74.8% | SW-620 colon; 10 µM unless noted 72.1% and 62.7% | MCF7 breast; 10 µM unless noted 65% and 75% | HCT-116 colon; 10 µM unless noted 75.8% and 73.8% | HCC-2998 colon; 10 µM unless noted 86.8% and 86.5% | KM12 colon; 10 µM unless noted 54% and 54.6%

CC1(C)OB(c2ccc(Cn3cc(F)c(=O)[nH]c3=O)cc2)OC1(C)C
inactive: T-47D breast; 10 µM 102% | T-47D breast; 50 µM 49.3% | BT-549 breast; 10 µM 104% | BT-549 breast; 50 µM 40.1% | MDA-MB-435 melanoma; 10 µM 83.6% | SW-620 colon; 10 µM 95.8% | SW-620 colon; 50 µM 34.2% | MCF7 breast; 10 µM 100% | MCF7 breast; 50 µM 19.1% | HCT-116 colon; 10 µM 101% | HCT-116 colon; 50 µM 29.3% | HCC-2998 colon; 10 µM 104% | HCC-2998 colon; 50 µM 74.4% | KM12 colon; 10 µM 99% | KM12 colon; 50 µM 26.4%
active: MDA-MB-435 melanoma; 50 µM 4.27%

CCN(CC)CCc1nc(-c2ccccc2)no1
inactive: T-47D breast; 10 µM unless noted 55.8% and 81.1% | BT-549 breast; 10 µM unless noted 55.2% and 103% | MDA-MB-435 melanoma; 10 µM unless noted 90.1% and 99.3% | SW-620 colon; 10 µM unless noted 73.3% and 114% | MCF7 breast; 10 µM unless noted 58.5% and 96% | HCT-116 colon; 10 µM unless noted 85.5% and 103% | HCC-2998 colon; 10 µM unless noted 113% and 111% | KM12 colon; 10 µM unless noted 85% and 111%

Oc1ccccc1/C=N\NC(=S)N/N=C/c1ccccc1O
inactive: T-47D breast; 10 µM unless noted 48.4% and 51.6% | BT-549 breast; 10 µM unless noted 47.3% and 49.8% | MDA-MB-435 melanoma; 10 µM unless noted 56.3% and 44.2% | SW-620 colon; 10 µM unless noted 47.5% and 50.7% | MCF7 breast; 10 µM unless noted 25.6% and 26.8% | HCT-116 colon; 10 µM unless noted 28% and 22.9% | HCC-2998 colon; 10 µM unless noted 33.8% and 49.7% | KM12 colon; 10 µM unless noted 39% and 28.2%

O=C(Nc1cccc(Cl)c1)c1cc2ccccc2cc1O
18.9% (inactive) and 6.81% (active): HCT-116 colon; 10 µM unless noted
inactive: MDA-MB-435 melanoma; 10 µM unless noted 28.8% and 13.9% | SW-620 colon; 10 µM unless noted 13.1% and 13.9% | MCF7 breast; 10 µM unless noted 35.5% and 16.9% | HCC-2998 colon; 10 µM unless noted 27.4% | KM12 colon; 10 µM unless noted 15.4% and 11.8%
active: BT-549 breast; 10 µM unless noted 6.65% and 0.941%
15.5% (inactive) and 2.04% (active): T-47D breast; 10 µM unless noted

CC(O)(CC(=O)CC(=O)c1ccccc1)c1ccccc1 (configuration not stated)
inactive: T-47D breast; 10 µM unless noted 108% and 109% | BT-549 breast; 10 µM unless noted 93.4% and 95.8% | MDA-MB-435 melanoma; 10 µM unless noted 97.8% | SW-620 colon; 10 µM unless noted 99.9% and 107% | MCF7 breast; 10 µM unless noted 108% and 123% | HCT-116 colon; 10 µM unless noted 92.3% and 92.6% | HCC-2998 colon; 10 µM unless noted 101% and 92.8% | KM12 colon; 10 µM unless noted 103% and 104%

COc1cc(C(=O)c2ccc3c(c2)OCO3)cc(OC)c1OC
16.1% (inactive) and 9.92% (active): SW-620 colon; 10 µM unless noted
inactive: T-47D breast; 10 µM unless noted 34.4% and 32.8% | BT-549 breast; 10 µM unless noted 45.5% and 30.3% | MCF7 breast; 10 µM unless noted 23.2% and 14.8% | HCT-116 colon; 10 µM unless noted 27.2% and 24.5% | HCC-2998 colon; 10 µM unless noted 60.1% and 54.8% | KM12 colon; 10 µM unless noted 24.7% and 27.3%
active: MDA-MB-435 melanoma; 10 µM unless noted -19.5% and -21.3%
